# According to ChEMBL document CHEMBL3988442, “University of Dundee, Small-Polar-MMV Screening Library” (2021):
# For some of these results: Results with a measured potency or affinity are listed apart.
# What was measured:
# Parameters in all cases: scale not given: direction of the effect not stated beside the values
# [1] = target: Protein translocase subunit SecA (Escherichia coli (strain K12)) (UniProt P10408); assay: Assay to Identify E. coli SecA ATPase Inhibitors; assay type: functional; settings: 30 µM
# [2] = target: T1, Ubiquitin-activating enzyme e1, putative (Leishmania donovani (strain BPK282A1)) (UniProt E9BSI1); assay: Leishmania donovani Ubiquitin Activating Enzyme (LdE1); assay type: functional; settings: 30 µM
# T1 sequence (whole entry): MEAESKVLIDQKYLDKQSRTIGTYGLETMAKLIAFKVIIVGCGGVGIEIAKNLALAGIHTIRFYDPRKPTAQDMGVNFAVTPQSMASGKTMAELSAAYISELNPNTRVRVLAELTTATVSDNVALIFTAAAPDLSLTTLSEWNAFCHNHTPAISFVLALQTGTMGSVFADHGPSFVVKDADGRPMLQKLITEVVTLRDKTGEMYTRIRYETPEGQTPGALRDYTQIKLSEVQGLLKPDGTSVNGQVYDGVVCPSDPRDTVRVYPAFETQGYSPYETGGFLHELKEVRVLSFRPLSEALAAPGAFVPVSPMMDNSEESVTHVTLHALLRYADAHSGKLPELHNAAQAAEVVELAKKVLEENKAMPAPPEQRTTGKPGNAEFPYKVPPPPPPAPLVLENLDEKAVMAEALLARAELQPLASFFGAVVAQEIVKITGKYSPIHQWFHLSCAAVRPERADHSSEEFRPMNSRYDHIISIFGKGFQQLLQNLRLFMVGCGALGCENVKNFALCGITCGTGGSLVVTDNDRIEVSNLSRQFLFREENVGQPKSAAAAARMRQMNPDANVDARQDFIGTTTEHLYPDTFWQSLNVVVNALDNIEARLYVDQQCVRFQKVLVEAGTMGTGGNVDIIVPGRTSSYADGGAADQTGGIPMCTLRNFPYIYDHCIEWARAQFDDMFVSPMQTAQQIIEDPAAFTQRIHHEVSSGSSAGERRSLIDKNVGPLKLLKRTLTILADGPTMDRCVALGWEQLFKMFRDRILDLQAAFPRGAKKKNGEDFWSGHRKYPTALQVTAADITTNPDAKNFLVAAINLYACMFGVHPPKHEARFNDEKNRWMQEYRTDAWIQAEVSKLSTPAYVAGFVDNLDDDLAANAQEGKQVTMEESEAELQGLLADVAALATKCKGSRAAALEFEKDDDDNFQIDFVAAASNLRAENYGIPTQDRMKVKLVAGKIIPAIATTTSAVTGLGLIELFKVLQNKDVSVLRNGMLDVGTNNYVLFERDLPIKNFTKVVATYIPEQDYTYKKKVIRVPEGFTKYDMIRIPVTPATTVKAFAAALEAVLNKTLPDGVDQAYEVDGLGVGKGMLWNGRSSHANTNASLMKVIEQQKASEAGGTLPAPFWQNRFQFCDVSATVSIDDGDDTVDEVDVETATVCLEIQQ
# [3] = target: AMP-activated protein kinase, AMPK (Homo sapiens) (UniProt P54646+O43741+P54619+Q9UGJ0+Q9Y478+Q13131+Q9UGI9); assay: AMP-dependent Kinase enzyme assay. An in vitro enzyme assay that detects ADP turnover that is directly proportional to AMPK activity. This uses naive AMPK that is activated during the assay with MK-8722; assay type: functional; settings: 30 µM
# [4] = target: Sialic acid-binding Ig-like lectin 9 (Homo sapiens) (UniProt Q9Y336); assay: Hs-Siglec9 ALPHAscreen SOP 20170721; settings: 10 µM
# Trypanosoma cruzi = assay: Trypanosoma cruzi phosphomannomutase and mannose-1-phosphate guanylyltransferase assay; assay type: functional; settings: 10 µM
# [5] = target: T2, Arginase-2, mitochondrial (Homo sapiens) (UniProt P78540); assay: in vitro enzyme assay to detect the production of urea directly proportional to the activity of Arginase II; assay type: functional; settings: 33.3 µM; note: in the data most compounds retested in dose-response had high values
# T2 sequence (whole entry): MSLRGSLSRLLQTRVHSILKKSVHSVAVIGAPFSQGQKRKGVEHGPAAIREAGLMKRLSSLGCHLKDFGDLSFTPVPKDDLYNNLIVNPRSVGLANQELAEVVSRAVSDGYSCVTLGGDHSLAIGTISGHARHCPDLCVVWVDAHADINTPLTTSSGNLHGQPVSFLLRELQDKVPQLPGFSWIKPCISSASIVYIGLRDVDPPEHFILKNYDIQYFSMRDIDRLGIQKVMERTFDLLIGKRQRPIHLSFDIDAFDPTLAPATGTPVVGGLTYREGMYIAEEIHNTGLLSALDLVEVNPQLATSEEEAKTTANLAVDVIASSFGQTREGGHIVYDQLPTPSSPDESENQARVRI
# [6] = target: T3, Proteasome subunit beta (Trypanosoma cruzi) (UniProt O96673); assay: Trypanosoma cruzi proteasome chymotrypsin-like activity (TcProtChymo) assay.; note: in the data most compounds retested in dose-response had high values; assay type: functional; settings: 9.37 µM
# T3 sequence (whole entry): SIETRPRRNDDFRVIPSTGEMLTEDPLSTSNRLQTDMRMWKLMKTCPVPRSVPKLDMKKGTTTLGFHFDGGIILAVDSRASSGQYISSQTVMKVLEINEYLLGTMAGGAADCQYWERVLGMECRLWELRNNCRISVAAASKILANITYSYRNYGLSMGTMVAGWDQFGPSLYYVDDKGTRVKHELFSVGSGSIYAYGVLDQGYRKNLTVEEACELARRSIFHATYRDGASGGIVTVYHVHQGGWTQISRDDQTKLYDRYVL
# Homo sapiens = organism: Homo sapiens; assay: To identify inhibition of the IFN signalling (Jak-Stat) pathway via expression of an eGFP reporter gene under the control of an IFN-stimulated response element (ISRE) containing MxA promoter.; assay type: functional; settings: 30 µM
# [7] = target: T4, Tyrosyl-tRNA synthetase, putative (Trypanosoma cruzi (strain CL Brener)) (UniProt Q4DSP6); assay: Trypanosoma cruzi tyrosyl tRNA synthetase (TcYRS) _High Tyrosine SOP; assay type: functional; settings: 30 µM; note: in the data most compounds retested in dose-response had high values
# T4 sequence (whole entry): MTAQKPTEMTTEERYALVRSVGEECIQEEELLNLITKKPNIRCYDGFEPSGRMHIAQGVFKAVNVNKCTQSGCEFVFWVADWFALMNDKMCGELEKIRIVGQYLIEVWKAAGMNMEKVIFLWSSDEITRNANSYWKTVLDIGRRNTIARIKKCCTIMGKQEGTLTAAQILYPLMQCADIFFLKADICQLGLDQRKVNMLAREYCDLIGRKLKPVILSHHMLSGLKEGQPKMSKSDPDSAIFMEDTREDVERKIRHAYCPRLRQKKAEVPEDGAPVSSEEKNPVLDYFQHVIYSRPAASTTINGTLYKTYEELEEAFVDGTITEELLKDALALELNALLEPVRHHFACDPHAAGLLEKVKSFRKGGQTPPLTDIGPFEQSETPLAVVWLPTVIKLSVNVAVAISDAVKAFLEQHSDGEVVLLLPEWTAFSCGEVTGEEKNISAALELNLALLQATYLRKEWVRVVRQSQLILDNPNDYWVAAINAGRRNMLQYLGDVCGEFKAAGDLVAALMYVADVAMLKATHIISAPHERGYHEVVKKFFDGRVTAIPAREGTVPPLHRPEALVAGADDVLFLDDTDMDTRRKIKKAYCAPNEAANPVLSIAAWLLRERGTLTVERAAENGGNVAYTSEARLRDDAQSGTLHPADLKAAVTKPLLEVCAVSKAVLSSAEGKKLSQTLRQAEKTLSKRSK
# [8] = target: T4, Tyrosyl-tRNA synthetase, putative (Trypanosoma cruzi (strain CL Brener)); assay: Trypanosoma cruzi tyrosyl tRNA synthetase (TcYRS) SOP; assay type: functional; settings: 30 µM
# [9] = target: Chromo domain-containing protein 1 (Saccharomyces cerevisiae (strain ATCC 204508 / S288c) (Baker's yeast)) (UniProt P32657); assay: ScCHD-1 Enzyme Inhibition Assay; assay type: functional; settings: 30 µM; note: in the data most compounds retested in dose-response had high values
# Chromo domain-containing protein 1 (Saccharomyces cerevisiae (strain ATCC 204508 / S288c) (Baker's yeast)), sequence (P32657 whole entry, the tested form may be a part): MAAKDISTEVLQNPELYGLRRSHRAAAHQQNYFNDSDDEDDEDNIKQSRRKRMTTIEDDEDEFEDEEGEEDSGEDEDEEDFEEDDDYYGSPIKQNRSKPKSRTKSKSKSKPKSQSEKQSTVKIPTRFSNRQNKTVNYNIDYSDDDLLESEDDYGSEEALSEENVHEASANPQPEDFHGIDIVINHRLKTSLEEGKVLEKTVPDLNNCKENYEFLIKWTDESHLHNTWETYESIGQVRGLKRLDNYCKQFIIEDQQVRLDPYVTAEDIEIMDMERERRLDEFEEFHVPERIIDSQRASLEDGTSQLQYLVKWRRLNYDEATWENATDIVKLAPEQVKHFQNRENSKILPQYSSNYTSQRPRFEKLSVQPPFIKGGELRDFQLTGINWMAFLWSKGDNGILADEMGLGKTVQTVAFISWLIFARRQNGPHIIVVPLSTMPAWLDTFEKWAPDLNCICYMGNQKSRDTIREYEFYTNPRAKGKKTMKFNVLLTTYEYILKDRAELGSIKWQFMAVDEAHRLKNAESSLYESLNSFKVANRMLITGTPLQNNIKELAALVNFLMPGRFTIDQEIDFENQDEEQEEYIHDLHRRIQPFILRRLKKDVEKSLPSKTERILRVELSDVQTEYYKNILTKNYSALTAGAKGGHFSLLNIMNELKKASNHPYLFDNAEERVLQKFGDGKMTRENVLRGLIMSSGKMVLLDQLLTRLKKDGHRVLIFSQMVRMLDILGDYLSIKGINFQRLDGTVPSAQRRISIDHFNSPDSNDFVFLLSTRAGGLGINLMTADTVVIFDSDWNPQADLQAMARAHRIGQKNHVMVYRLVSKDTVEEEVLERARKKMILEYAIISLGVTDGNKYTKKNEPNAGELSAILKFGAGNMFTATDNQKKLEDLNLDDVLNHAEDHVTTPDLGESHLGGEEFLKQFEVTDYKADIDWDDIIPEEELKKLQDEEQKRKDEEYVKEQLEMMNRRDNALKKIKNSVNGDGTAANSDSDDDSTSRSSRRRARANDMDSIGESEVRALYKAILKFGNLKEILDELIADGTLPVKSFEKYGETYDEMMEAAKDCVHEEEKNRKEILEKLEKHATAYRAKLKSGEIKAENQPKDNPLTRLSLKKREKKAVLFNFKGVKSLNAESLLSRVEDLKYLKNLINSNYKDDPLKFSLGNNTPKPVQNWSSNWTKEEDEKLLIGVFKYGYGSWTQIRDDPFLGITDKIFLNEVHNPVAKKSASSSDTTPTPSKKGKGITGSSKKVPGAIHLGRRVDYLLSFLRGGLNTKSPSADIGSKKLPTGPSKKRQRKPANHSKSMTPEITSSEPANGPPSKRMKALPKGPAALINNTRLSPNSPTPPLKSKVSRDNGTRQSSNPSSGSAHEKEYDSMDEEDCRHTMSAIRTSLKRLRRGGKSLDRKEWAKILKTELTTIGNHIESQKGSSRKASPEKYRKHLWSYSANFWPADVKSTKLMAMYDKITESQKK
# Protein translocase subunit SecA (Escherichia coli (strain K12)), sequence (P10408 whole entry): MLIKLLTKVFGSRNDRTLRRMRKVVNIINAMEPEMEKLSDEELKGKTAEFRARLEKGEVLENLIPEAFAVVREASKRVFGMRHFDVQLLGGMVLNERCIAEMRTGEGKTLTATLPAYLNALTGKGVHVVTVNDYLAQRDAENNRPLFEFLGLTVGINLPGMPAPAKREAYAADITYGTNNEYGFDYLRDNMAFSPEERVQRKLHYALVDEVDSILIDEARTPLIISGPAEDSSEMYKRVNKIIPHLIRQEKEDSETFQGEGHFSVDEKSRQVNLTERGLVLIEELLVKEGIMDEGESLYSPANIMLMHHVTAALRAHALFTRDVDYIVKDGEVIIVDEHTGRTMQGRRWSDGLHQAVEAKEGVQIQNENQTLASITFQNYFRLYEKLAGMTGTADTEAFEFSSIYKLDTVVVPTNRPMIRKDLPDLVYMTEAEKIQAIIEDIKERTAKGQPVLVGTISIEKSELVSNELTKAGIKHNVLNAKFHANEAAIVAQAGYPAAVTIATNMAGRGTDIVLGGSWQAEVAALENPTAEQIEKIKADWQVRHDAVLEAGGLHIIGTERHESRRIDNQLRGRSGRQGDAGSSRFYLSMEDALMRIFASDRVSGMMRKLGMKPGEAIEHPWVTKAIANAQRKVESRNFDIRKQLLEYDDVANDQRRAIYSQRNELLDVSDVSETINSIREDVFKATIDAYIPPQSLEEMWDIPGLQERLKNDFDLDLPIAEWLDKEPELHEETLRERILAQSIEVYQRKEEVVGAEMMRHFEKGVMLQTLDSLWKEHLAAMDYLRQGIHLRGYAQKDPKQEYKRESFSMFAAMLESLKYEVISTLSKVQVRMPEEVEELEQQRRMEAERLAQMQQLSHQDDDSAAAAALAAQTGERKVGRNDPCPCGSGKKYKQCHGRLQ
# Sialic acid-binding Ig-like lectin 9 (Homo sapiens), sequence (Q9Y336 whole entry): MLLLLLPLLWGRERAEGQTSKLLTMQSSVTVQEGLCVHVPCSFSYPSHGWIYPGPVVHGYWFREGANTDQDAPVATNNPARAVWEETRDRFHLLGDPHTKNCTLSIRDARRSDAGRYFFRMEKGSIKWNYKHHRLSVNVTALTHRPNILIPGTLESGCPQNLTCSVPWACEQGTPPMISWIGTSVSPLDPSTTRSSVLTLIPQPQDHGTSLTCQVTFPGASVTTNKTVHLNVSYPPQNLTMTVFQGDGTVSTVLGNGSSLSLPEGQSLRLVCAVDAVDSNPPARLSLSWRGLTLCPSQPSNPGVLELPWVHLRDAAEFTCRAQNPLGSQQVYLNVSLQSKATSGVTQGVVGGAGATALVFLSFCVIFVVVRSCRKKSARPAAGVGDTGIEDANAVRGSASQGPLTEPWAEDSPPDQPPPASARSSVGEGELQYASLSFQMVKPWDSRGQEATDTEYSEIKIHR
SMILES,Percent Effect [1],Percent Effect [2],Percent Effect [3],Percent Effect [4],Percent Effect (Trypanosoma cruzi),Percent Effect [5],Percent Effect [6],Percent Effect (Homo sapiens),Percent Effect [7],Percent Effect [8],Percent Effect [9]
CN(CCOc1cccc(CN)c1)C1CCOCC1,1.04%,2.7%,-5.71%,-2.08%,1.54%,-5.24%,7.41%,-5.29%,1.59%,9.76%,13.5%
Cn1nccc1C(=O)N1CCOC(Cc2cccnc2)C1 (stereo not drawn),-5.75%,10.7%,-3.23%,4.56%,5.91%,-3.03%,-4.85%,7.36%,6.38%,16.7%,-7.31%
CCN(Cc1ccco1)C(=O)NCc1nnc2n1CCC2,-1.4%,10.8%,-2.71%,1.38%,-1.35%,3.81%,20.5%,0.671%,6.88%,14.6%,-1.97%
CCc1nsc(NC2CCCn3nc(CC)nc32)n1 (stereo not drawn),-6.19%,8%,-4.68%,26%,7.3%,6.25%,13.6%,0.363%,3.83%,13.6%,-7.22%
CCc1c(C)nc2n(c1=O)CC(C(=O)Nc1nc3c(s1)CCCC3)CS2 (stereo not drawn),-2.52%,13%,6.33%,7.47%,2.86%,-4.52%,7.66%,18.6%,6.35%,14.1%,-8.32%
Cc1nc(N2CCN(C(=O)c3ccsc3)CC2)c2cnn(C)c2n1,-3.6%,2.7%,-6.08%,16.1%,1.6%,-6.01%,5.04%,5.31%,4.43%,13.6%,-7.11%
CCN1CCN(c2nc(C(C)C)nc3c(C)nn(CC)c23)CC1,-8.3%,0%,-2.21%,5.36%,-1.28%,-5.52%,-0.832%,1.81%,-2.15%,-48.1%,-0.207%
CC(=O)N1CCC2(CC1)CC(Oc1ccccc1)CO2 (stereo not drawn),1.79%,2.74%,2.24%,9.38%,-4.17%,-1.2%,19.6%,1.3%,6.25%,8.64%,3.27%
